An excerpt weighted towards active compounds, which were near 3.4% of everything screened.
MITF inh = blocks human microphthalmia-associated transcription factor; 650,000 compounds, 0.91% hits; inhibition, % at 2.6 µM; O75030; AlphaScreen MITF homodimerization, bead proximity signal; in the data active = inhibition above about 50%;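 also: 0% = vehicle wells with protein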
GPR151 activ = human GPR151 activation. Q8TDV0. PathHunter beta-arrestin GPR151 cells, luminescence. activation, % at 11.2 µM. 650,000 compounds, 1% hits. AID 1508602; in the data active = activation above about 4.9%;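 also: 0% = median of compound wells and 100% = cells with positive control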
FBW7 act = activators of human E3 ligase FBW7. Q969H0. normalized activity (activation), % at 26.1 µM. 650,000 compounds, 0.13% hits. AlphaScreen FBW7–phospho-cyclin E peptide binding, activator screen; in the data active = normalized activity above about 1.9%;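 also: purified mutant Fbw7 with reduced substrate affinity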
TEAD-YAP block = TEAD-YAP interaction inhibition | HEK-TIYL cells, TEAD-Gal4/YAP UAS-luciferase luminescence | inhibition, % at 9.12 µM | 640,000 compounds, 1.4% hits | AID 1259422; in the data active = inhibition above about 32%;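 also: 0% = median of test compound wells and 100% = reference inhibitor wells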
GPR151 conf act = human GPR151 activation, confirmation screen; activation, % at 11.2 µM; 6,700 tested, under 10 active; GPR151 PathHunter beta-arrestin cells, luminescence, 90 min; % of EA-reagent control over plate median; shares compounds with GPR151 activ;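 active = mean percent activation across replicates above the confirmation screen cutoff of 4.91%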
GPR119 counter = counter-screen for GPR151 activators: effect on human GPR119; shares compounds with GPR151 activ; GPR119 PathHunter beta-arrestin cells, luminescence, 90 min; 0 = compound-well median, 100 = enzyme-acceptor control; activation, % at 11.2 µM; 6,700 compounds, 0.3% hits;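 active = mean percent activation in the counterscreen above 29.09%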;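 also: counterscreen on off-target GPR119 to flag nonselective hits from the GPR151 activator screen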
Target sequence (Q8TDV5 whole entry, looked up): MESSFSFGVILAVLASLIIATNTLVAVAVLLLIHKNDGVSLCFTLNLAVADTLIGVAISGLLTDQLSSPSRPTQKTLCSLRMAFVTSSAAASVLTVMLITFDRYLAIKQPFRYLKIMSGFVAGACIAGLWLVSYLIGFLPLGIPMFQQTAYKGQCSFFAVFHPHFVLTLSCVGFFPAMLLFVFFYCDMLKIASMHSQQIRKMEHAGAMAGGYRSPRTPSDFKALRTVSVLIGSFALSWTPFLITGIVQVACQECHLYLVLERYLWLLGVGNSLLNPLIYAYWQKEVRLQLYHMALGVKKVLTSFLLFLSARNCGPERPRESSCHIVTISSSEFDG
An asterisk follows results filed as active; . = no result shown; ! = a repeat was not active.

SMILES	MITF inh	GPR151 activ	FBW7 act	TEAD-YAP block	GPR151 conf act	GPR119 counter
COc1ccc(-c2cc3nccc(C4CCCNC4)n3n2)cc1OC (centres undefined)	2	1	0	2	.	.
CN1CCN(c2nc(NC3CCCCC3)c3ccccc3n2)CC1	-33	12*	0	4	0	18
Cc1cc(C(=O)CCl)c(C)n1Cc1ccco1	33	-2	0	5	.	.
COc1ccccc1C1N(c2cc(Cl)ccc2OC)C(=O)C2CCCN21 (centres undefined)	4	6.8*	0	1	-1	-8
CCOc1c(C)cc(S(=O)(=O)NCCCCN2CCOC(c3ccccc3)C2)cc1C (centres undefined)	8	11*	0	5	1	-1
Cc1ccccc1NS(=O)(=O)c1ccc(-c2ccc(-n3cnnn3)cc2)cc1	-1	5.7*	0	-13	1	12
Cc1cc(C)nc(NS(=O)(=O)c2ccc(NC(=O)Cc3ccc(F)cc3)cc2)n1	5	0	0	-2	.	.
Cc1onc(-c2ccccc2Cl)c1C(=O)Nc1ncc([N+](=O)[O-])s1	7	0	0	0	.	.
O=C(CN1CCN(Cc2ccccc2)C1=O)NCc1ccc(Cl)cc1	-4	13*	0	-9	0	2
CCN1CCN(C(=O)C2CCN(Cc3cc(Br)c(O)c(OC)c3)CC2)CC1	45	-1	0	2	.	.
Cc1ccc(-c2csc(N3CCN(CC(=O)Nc4ccc([N+](=O)[O-])cc4)CC3)n2)cc1	8	7.0*	0	-4	1	9
COc1ccc(CCNc2nc(NC3CCN(Cc4ccccc4)CC3)nc3cc(OC)c(OC)cc23)cc1	1	8.0*	0	-3	0	11
Cc1ccc(C(=O)c2cccc(N3C(=O)C4C5C=CC(C5)C4C3=O)c2)cc1C (centres undefined)	8	0	1	-15	.	.
CCn1c(=O)[nH]c2cc(C(=O)OC)ccc2c1=O	-1	-1	0	6	.	.
CCOC(=O)C1=C(C)NC2=C(C(=O)CC(C)(C)C2)C1c1ccc(OC)c(OC)c1OC (centres undefined)	1	12*!	0	-14	0	5
CCOC(=O)c1c(-c2ccc(C)cc2)csc1NC(=O)CC	-18	5.1*	0	12	-1	-13
COc1cc(/C=N/NC(=O)c2ccco2)ccc1OCc1ccc([N+](=O)[O-])cc1	31	-1	1	-71	.	.
S=C1NC2=C(C(c3ccc(Br)cc3)N1)N1CCC2CC1 (centres undefined)	15	5.7*	0	4	-1	-9
Cc1nc2c(-c3ccc(F)cc3)c(C)nn2c(NCc2ccncc2)c1C	14	-1	0	-5	.	.
CSc1cccc(NC(=O)CN(c2ccc(F)c(Cl)c2)S(C)(=O)=O)c1	-10	8.5*	0	4	0	4
Cc1ccc(CN2C(=O)C3CCCN3c3ccc(C#N)cc32)cc1 (centres undefined)	-3	5.6*	0	-4	1	7
CC1CCCC(NC(=O)C2N(CCN3CCCCC3C)C(=O)C3C(C(=O)Nc4cc(Cl)cc(Cl)c4)C4C=CC32O4)C1C (centres undefined)	-6	1	0	-12	.	.
COc1ccc(C2=NN(C(=O)c3ccc(Br)o3)C(c3ccccc3)C2)cc1OC (centres undefined)	2	0	0	1	.	.
CCC(Sc1nnc(-c2ccccc2)n1N)C(=O)O (centres undefined)	3	-1	0	0	.	.
C=CCNC(=O)C(=O)NCC1OCCCN1S(=O)(=O)c1ccc(F)c(C)c1 (centres undefined)	12	1	0	7	.	.
SMILES	MITF inh	GPR151 activ	FBW7 act	TEAD-YAP block	GPR151 conf act	GPR119 counter
CC(=O)c1ccc(NC(=S)NC(=O)c2ccccc2F)cc1	12	15*	0	-67	0	5
O=C1CCC([N+](=O)[O-])C(c2ccc(Cl)c(Cl)c2)N1 (centres undefined)	-7	-1	0	-6	.	.
C/C(=N\NC(=O)Nc1ccccc1)c1ccco1	-13	0	0	-15	.	.
CCc1ccc(-n2c(SCc3cc(=O)n4c(C)cccc4n3)nc3[nH]ncc3c2=O)cc1	1	5.8*	0	-7	1	11
COc1ccccc1NC1CC(=O)N(c2cccc(Cl)c2)C1=O (centres undefined)	2	9.1*	0	-9	0	4
CCOc1ccccc1NC(=O)CN(C)S(=O)(=O)c1ccc2c(c1)C(C)(C)C(=O)N2C	8	2	0	7	.	.
N#CCOc1ccc2c(=O)c(Oc3ccccc3Cl)coc2c1	8	5.6*	0	7	1	19
CCN(CCCNC(=O)c1c(C)cc(=O)oc1C)c1ccccc1	3	5.1*	0	-10	-1	-8
CCOC(=O)c1c(NC(=S)NC(=O)N(C)C)sc(C)c1-c1cccs1	1	5.1*	0	0	1	7
COc1ccc(-c2cc(C#N)nc(N3CCN(c4ccccc4)CC3)n2)cc1	-14	5.2*	0	0	0	-3
Cc1cccc(NC(=O)C(=S)NC2CCCC2)c1C	-12	8.2*	0	-26	1	9
Cn1ncc2c(N3CCN(Cc4ccc5c(c4)OCO5)CC3)ncnc21	6	1	1	2	.	.
COc1cccc(N2C(=O)/C(=C\c3ccc(OC)cc3OC)C(=O)NC2=S)c1	16	-2	0	-4	.	.
COc1cc(C(=O)Nc2cc(C(=O)N3CCN(c4ccccc4)CC3)ccc2N2CC3CC(C2)c2cccc(=O)n2C3)cc(OC)c1OC (centres undefined)	12	5.5*	0	6	-1	3
CCC(C)NC(=O)c1cc(=O)[nH]c2ccc(Br)cc12 (centres undefined)	3	8.8*	0	8	3	33*
CCOc1ccccc1C1NC(=O)N(C)C(C)=C1C(=O)OC (centres undefined)	5	6.0*	0	2	0	8
O=C1CCCN1CCn1cnc2c(NCCO)nc(N3CCN(c4ccccn4)CC3)nc21	17	2	0	-1	.	.
O=C(CN(C(=O)c1csnn1)c1ccccc1)NCc1ccc(F)cc1	-8	1	0	-4	.	.
O=C(N/N=C/c1ccccc1F)c1cccnc1	13	7.1*	0	-3	-1	-6
Cn1ccc(C(=O)N/N=C/c2ccc([N+](=O)[O-])cc2)n1	-18	-1	0	-5	.	.
COc1ccc(C2CC(=O)C3=C(C2)OC(N)=C(C#N)C3c2ccc([N+](=O)[O-])cc2)cc1OC (centres undefined)	4	3	0	-4	.	.
O=C(Nc1cc(C(F)(F)F)ccc1N1CCOCC1)c1cc([N+](=O)[O-])ccc1Cl	8	5.6*	0	81*	0	-7
